The full ranking holds about 16,000 sequences; the median of “rpm ratio (pull-down/input)” is about 0.5, and the highest 2% start at about 5.5. The sample holds the highest values, similar sequences and a random draw of the others, so the mix is not that of the screen.

In the experiment the target is T1, MBP-FoxP3dN (Mus musculus, UniProt Q99JB6 188-423).
T1 sequence: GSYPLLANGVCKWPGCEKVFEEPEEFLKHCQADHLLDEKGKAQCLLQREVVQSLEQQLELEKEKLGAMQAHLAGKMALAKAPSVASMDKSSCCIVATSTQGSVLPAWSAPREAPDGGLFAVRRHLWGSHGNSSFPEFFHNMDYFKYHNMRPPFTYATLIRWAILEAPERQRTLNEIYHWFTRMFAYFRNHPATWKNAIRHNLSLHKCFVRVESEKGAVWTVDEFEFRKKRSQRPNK
As to the kind of experiment: PD-seq (MBP pull-down with sequencing); 20 mM Tris-HCl pH 7.5, 100 mM NaCl, 1.5 mM MgCl2, 0.4 uM protein, 0.1 uM dsDNA library, 30 min, room temperature, amylose pull-down; high values mean tight binding. As to conditions: protein: recombinant; tags: His6-MBP; chain copies: 2; dsDNA, one strand shown. A digest of the protocol:
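Binding is reads-per-million enrichment of pull-down over input, with replicates pooled. It comes from 30 min room-temperature incubation in Tris pH 7.5 buffer with NaCl and MgCl2 of 0.4 µM His6-MBP-tagged, N-terminally truncated mouse FoxP3 or FoxP1 fragment from E. coli with 0.1 µM Klenow-filled degenerate double-stranded DNA library, followed by amylose resin capture, three washes and Illumina sequencing of the released DNA.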
Take “GATGATTGTTCTCCCAGCTGATGAATTTGCAAACTCGAGTAAACAAATTTTCCTAATCTTTCTGTTCAAGCGCCATCTAC”: the binding signal was 0.673 RPM ratio (pull-down/input).
The figure for “GATGATTGTTCTCCCAGCTGATGAATTTGACGAGTCGAGTAAACAAATTTTCCTAATCTTTCTGTTCAAGCGCCATCTAC” is 0.235 RPM ratio (pull-down/input).
Under “GATGATTGTTCTCCCAGCTGATGAATTTCTTTATTCGAGTAAACAAATTTTCCTAATCTTTCTGTTCAAGCGCCATCTAC” stands 1.53 RPM ratio (pull-down/input).
As to “GATGATTGTTCTCCCAGCTGATGAATTCTCTGCATCGAGTAAACAAATTTTCCTAATCTTTCTGTTCAAGCGCCATCTAC”, the binding signal is 0.793 RPM ratio (pull-down/input).
Under “GATGATTGTTCTCCCAGCTGATGAATTATGTATGTCGAGTAAACAAATTTTCCTAATCTTTCTGTTCAAGCGCCATCTAC” stands 4.99 RPM ratio (pull-down/input).
For the sequence “GATGATTGTTCTCCCAGCTGATGAATTACGCCTGTCGAGTAAACAAATTTTCCTAATCTTTCTGTTCAAGCGCCATCTAC”, the binding signal is 5.4 RPM ratio (pull-down/input).
The figure for “GATGATTGTTCTCCCAGCTGATGAATTGTCCTACTCGAGTAAACAAATTTTCCTAATCTTTCTGTTCAAGCGCCATCTAC” is 0.368 RPM ratio (pull-down/input).
Under “GATGATTGTTCTCCCAGCTGATGAATTGATGACATCGAGTAAACAAATTTTCCTAATCTTTCTGTTCAAGCGCCATCTAC” stands 1.05 RPM ratio (pull-down/input).
Under “GATGATTGTTCTCCCAGCTGATGAATTTGAGTTATCGAGTAAACAAATTTTCCTAATCTTTCTGTTCAAGCGCCATCTAC” stands 0.953 RPM ratio (pull-down/input).
As for “GATGATTGTTCTCCCAGCTGATGAATTGCCTGCGTCGAGTAAACAAATTTTCCTAATCTTTCTGTTCAAGCGCCATCTAC”, the binding signal was 0.937 RPM ratio (pull-down/input).
Under “GATGATTGTTCTCCCAGCTGATGAATTGCTGAATTCGAGTAAACAAATTTTCCTAATCTTTCTGTTCAAGCGCCATCTAC” stands 0.916 RPM ratio (pull-down/input); under “GATGATTGTTCTCCCAGCTGATGAATTTCTTCACTCGAGTAAACAAATTTTCCTAATCTTTCTGTTCAAGCGCCATCTAC”, 0.269 RPM ratio (pull-down/input).
The figure for “GATGATTGTTCTCCCAGCTGATGAATTTGTACCTTCGAGTAAACAAATTTTCCTAATCTTTCTGTTCAAGCGCCATCTAC” is 2.49 RPM ratio (pull-down/input); for “GATGATTGTTCTCCCAGCTGATGAATTAACAACTTCGAGTAAACAAATTTTCCTAATCTTTCTGTTCAAGCGCCATCTAC” it is 0.722 RPM ratio (pull-down/input).
Under “GATGATTGTTCTCCCAGCTGATGAATTCTGTTGATCGAGTAAACAAATTTTCCTAATCTTTCTGTTCAAGCGCCATCTAC” stands 6.26 RPM ratio (pull-down/input); under “GATGATTGTTCTCCCAGCTGATGAATTTAGTTTCTCGAGTAAACAAATTTTCCTAATCTTTCTGTTCAAGCGCCATCTAC”, 2.13 RPM ratio (pull-down/input); under “GATGATTGTTCTCCCAGCTGATGAATTTGATTGATCGAGTAAACAAATTTTCCTAATCTTTCTGTTCAAGCGCCATCTAC”, 2.23 RPM ratio (pull-down/input).
Regarding “GATGATTGTTCTCCCAGCTGATGAATTACCTGCTTCGAGTAAACAAATTTTCCTAATCTTTCTGTTCAAGCGCCATCTAC”, the binding signal is 0.326 RPM ratio (pull-down/input).
Under “GATGATTGTTCTCCCAGCTGATGAATTTGTTCTCTCGAGTAAACAAATTTTCCTAATCTTTCTGTTCAAGCGCCATCTAC” stands 2.14 RPM ratio (pull-down/input).
The figure for “GATGATTGTTCTCCCAGCTGATGAATTGTGCATCTCGAGTAAACAAATTTTCCTAATCTTTCTGTTCAAGCGCCATCTAC” is 8.03 RPM ratio (pull-down/input); for “GATGATTGTTCTCCCAGCTGATGAATTTCAACGGTCGAGTAAACAAATTTTCCTAATCTTTCTGTTCAAGCGCCATCTAC” it is 0.241 RPM ratio (pull-down/input).
Consider “GATGATTGTTCTCCCAGCTGATGAATTCCGCCTCTCGAGTAAACAAATTTTCCTAATCTTTCTGTTCAAGCGCCATCTAC”, for which the binding signal was 6.3 RPM ratio (pull-down/input).
Consider “GATGATTGTTCTCCCAGCTGATGAATTTTCTGTGTCGAGTAAACAAATTTTCCTAATCTTTCTGTTCAAGCGCCATCTAC”, for which the binding signal was 0.415 RPM ratio (pull-down/input).
With “GATGATTGTTCTCCCAGCTGATGAATTTTTGCATTCGAGTAAACAAATTTTCCTAATCTTTCTGTTCAAGCGCCATCTAC”, the binding signal was 6.58 RPM ratio (pull-down/input).
Regarding “GATGATTGTTCTCCCAGCTGATGAATTTATACGTTCGAGTAAACAAATTTTCCTAATCTTTCTGTTCAAGCGCCATCTAC”, the binding signal was 0.886 RPM ratio (pull-down/input).
The figure for “GATGATTGTTCTCCCAGCTGATGAATTTTGCTATTCGAGTAAACAAATTTTCCTAATCTTTCTGTTCAAGCGCCATCTAC” is 5.16 RPM ratio (pull-down/input); for “GATGATTGTTCTCCCAGCTGATGAATTCTTTTTATCGAGTAAACAAATTTTCCTAATCTTTCTGTTCAAGCGCCATCTAC” it is 0.332 RPM ratio (pull-down/input); for “GATGATTGTTCTCCCAGCTGATGAATTGTGTCCCTCGAGTAAACAAATTTTCCTAATCTTTCTGTTCAAGCGCCATCTAC” it is 2.1 RPM ratio (pull-down/input).
Consider “GATGATTGTTCTCCCAGCTGATGAATTAATTCTGTCGAGTAAACAAATTTTCCTAATCTTTCTGTTCAAGCGCCATCTAC”, for which the binding signal is 0.249 RPM ratio (pull-down/input).
The figure for “GATGATTGTTCTCCCAGCTGATGAATTTGTTGGCTCGAGTAAACAAATTTTCCTAATCTTTCTGTTCAAGCGCCATCTAC” is 7 RPM ratio (pull-down/input).
Under “GATGATTGTTCTCCCAGCTGATGAATTGCATGTGTCGAGTAAACAAATTTTCCTAATCTTTCTGTTCAAGCGCCATCTAC” stands 2.29 RPM ratio (pull-down/input); under “GATGATTGTTCTCCCAGCTGATGAATTGCTGCACTCGAGTAAACAAATTTTCCTAATCTTTCTGTTCAAGCGCCATCTAC”, 1.03 RPM ratio (pull-down/input); under “GATGATTGTTCTCCCAGCTGATGAATTTTTGGAGTCGAGTAAACAAATTTTCCTAATCTTTCTGTTCAAGCGCCATCTAC”, 0.23 RPM ratio (pull-down/input).
The figure for “GATGATTGTTCTCCCAGCTGATGAATTAAGCCATTCGAGTAAACAAATTTTCCTAATCTTTCTGTTCAAGCGCCATCTAC” is 4.08 RPM ratio (pull-down/input); for “GATGATTGTTCTCCCAGCTGATGAATTTGGGCATTCGAGTAAACAAATTTTCCTAATCTTTCTGTTCAAGCGCCATCTAC” it is 4.79 RPM ratio (pull-down/input); for “GATGATTGTTCTCCCAGCTGATGAATTCTTCGATTCGAGTAAACAAATTTTCCTAATCTTTCTGTTCAAGCGCCATCTAC” it is 0.253 RPM ratio (pull-down/input).
As for “GATGATTGTTCTCCCAGCTGATGAATTGTTGCATTCGAGTAAACAAATTTTCCTAATCTTTCTGTTCAAGCGCCATCTAC”, the binding signal was 7.63 RPM ratio (pull-down/input).
With “GATGATTGTTCTCCCAGCTGATGAATTTATTTTCTCGAGTAAACAAATTTTCCTAATCTTTCTGTTCAAGCGCCATCTAC”, the binding signal is 5.54 RPM ratio (pull-down/input).
Under “GATGATTGTTCTCCCAGCTGATGAATTTATATACTCGAGTAAACAAATTTTCCTAATCTTTCTGTTCAAGCGCCATCTAC” stands 3.39 RPM ratio (pull-down/input); under “GATGATTGTTCTCCCAGCTGATGAATTCTCGCATTCGAGTAAACAAATTTTCCTAATCTTTCTGTTCAAGCGCCATCTAC”, 5.82 RPM ratio (pull-down/input); under “GATGATTGTTCTCCCAGCTGATGAATTTCTCGTCTCGAGTAAACAAATTTTCCTAATCTTTCTGTTCAAGCGCCATCTAC”, 0.277 RPM ratio (pull-down/input).
Under “GATGATTGTTCTCCCAGCTGATGAATTTGTCACTTCGAGTAAACAAATTTTCCTAATCTTTCTGTTCAAGCGCCATCTAC” stands 5.39 RPM ratio (pull-down/input); under “GATGATTGTTCTCCCAGCTGATGAATTTTTGACATCGAGTAAACAAATTTTCCTAATCTTTCTGTTCAAGCGCCATCTAC”, 0.524 RPM ratio (pull-down/input).

The values above are taken from PMC12820563, “FoxP3 forms a head-to-head dimer in vivo and stabilizes its multimerization on adjacent microsatellites”.
